31 molecules from PubChem BioAssay (NCATS) can be followed below.

Results filed as inconclusive are left out. Active and inactive are the calls of the source. Calls follow the shape of the dose curve; as a rule, active = well fitted cell-killing curve with a large enough effect; inconclusive = small, poorly fitted or top-dose-only effect, or effect the other way; inactive = no such curve, though single readings can be large or run the other way.
Potency is read from the fitted curve at half-maximal effect.

The nature of the assay: Viability qHTS for spleen associated tyrosine kinase inhibitor (SYKi) drug resistant MV4-11 cells (AID 1963824). Also: nearly all actives have a fitted effect of over 35% in size. The conditions noted are these: SYKi-resistant MV4-11 viability, CellTiter-Glo, 72 h; series mostly up to 45 µM. An outline of the steps: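 SYK inhibitor-resistant MV4-11 AML cells, 500 per well, added to predispensed compounds and incubated 72 hr at 37 C, 5% CO2. Viability measured by CellTiter-Glo luminescence after 10 min at room temperature.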
On to `CO[C@H]1/C=C\O[C@@]2(C)Oc3c(C)c(O)c4c(O)c(c(/C=N\N5CCN(C6CCCC6)CC5)c(O)c4c3C2=O)NC(=O)/C(C)=C\C=C/[C@H](C)[C@H](O)[C@@H](C)[C@@H](O)[C@@H](C)[C@H](OC(C)=O)[C@@H]1C`, for which the Potency is 10 µM (active).

Take `CC(C)n1cnc2c(NCc3cccc(C(F)(F)F)c3)ncnc21`: the Potency is 20.6 µM (active).

Take `CC(O)/C=C/C1(O)C2(C)COC1(C)CC(O)C2` (stereo unspecified): the Potency result is “inactive”.

`CN1C[C@@H]2c3ccccc3Oc3ccc(Cl)cc3[C@H]2C1`: the Potency was 18.6 µM (active).

Consider `C[C@]1(C(=O)Nc2ccc(F)nc2)CCCN1c1nc(Nc2cc(C3CC3)[nH]n2)c2cccn2n1`, for which the Potency was 1.64 µM (active).

Consider `C[C@@H]1O[C@@H](O[C@H]2[C@@H](OC(=O)[C@]34CCC(C)(C)CC3C3=CCC5[C@@]6(C)C[C@H](O)[C@H](O[C@@H]7O[C@H](CO)[C@@H](O)[C@H](O)[C@H]7O[C@@H]7OC[C@@H](O)[C@H](O)[C@H]7O)[C@@](C)(C(=O)O)C6CC[C@@]5(C)[C@]3(C)CC4)OC[C@H](O)[C@@H]2O)[C@H](O)[C@H](O)[C@H]1O[C@@H]1OC[C@@H](O)[C@H](O)[C@H]1O` (stereo partly specified), for which the Potency was 1.38 µM (active).

Consider `CC(Oc1ccc2[nH]nc(/C=C/c3cnn(CCO)c3)c2c1)c1c(Cl)cncc1Cl` (stereo unspecified), for which the Potency was 0.0116 µM (active).

As for `Cc1ccc(S(=O)(=O)Nc2ccccc2N2CCCCC2)s1`, the Potency was 18.4 µM (active).

As for `CC(=O)Nc1cccc(-c2csc(Nc3cc(C)ccn3)n2)c1`, the Potency is 16.4 µM (active).

Consider `C/C=C(/C)C(=O)OC1C=C2C3C(C)C(C)C(OC(=O)C(C)C(C)O)CC3(C)CCC2(C)C2(C)CC(OC(C)=O)C3C(C)(C)C(O)C(=O)CC3(C)C12` (stereo unspecified), for which the Potency was 4.32 µM (active).

Consider `O=c1cc(-c2ccccc2)oc2ccc(O)cc12`, for which the Potency is 14.6 µM (active).

Consider `Cc1cc(Nc2nc(-c3ccccc3)nc3ccccc23)n[nH]1`, for which the Potency was 0.366 µM (active).

Consider `CC1CC(C(O)C(C)(C)O)OC2CC3(C)C4(C)CCC5C(C)(C)C(=O)CCC5(C)C4CCC3(O)C12O` (stereo unspecified), for which the Potency was 11.2 µM (active).

`CC(C)(O)c1ccc2c(c1)ncn2-c1cccc(-c2ccccc2C#N)c1`: the Potency is 18.4 µM (active).

In the case of `CO[C@H]1O[C@@H]2O[C@@]3(C)CCC4[C@H](C)CCC([C@H]1C)[C@]42OO3` (stereo partly specified), the Potency was 2.91 µM (active).

On to `Cc1ccc(NC(=O)C(C)C)cc1C1CCN(Cc2ccc(Oc3ccc(F)c(F)c3)cc2)CC1`, for which the Potency is 4.61 µM (active).

As for `Fc1ccc(C(c2ccc(F)cc2)N2CCN(C/C=C/c3ccccc3)CC2)cc1`, the Potency is 21.1 µM (active).

As for `Cc1cc(Nc2nc(NC(C)c3ccc(F)cc3)c(C#N)cc2F)n[nH]1` (stereo unspecified), the Potency was 0.461 µM (active).

Take `Clc1ccc2ncc(-c3cccc(NC4CCNC4)n3)n2c1` (stereo unspecified): the Potency is 0.0103 µM (active).

As to `COc1c(-c2ccc3cc(NS(C)(=O)=O)ccc3c2)cc(-n2ccc(=O)[nH]c2=O)cc1C(C)(C)C`, the Potency is 16.4 µM (active).

Regarding `CC1=CC2=C(C)C(=O)C(C)(O)C(O)C2CO1` (stereo unspecified), the Potency entry was “inactive”.

Regarding `CSCC1OC(n2cnc3c(N)ncnc32)C(O)C1O` (stereo unspecified), the Potency result was “inactive”.

Consider `Cc1ccc(C)c(-c2cc(C(F)(F)F)nn2-c2ccc(S(N)(=O)=O)cc2)c1`, for which the Potency was 14.6 µM (active).

As to `C[C@@H]1CC[C@@]2(OC1)O[C@H]1C[C@H]3[C@@H]4CC=C5C[C@@H](O)CC[C@]5(C)[C@H]4CC[C@]3(C)[C@H]1[C@@H]2C`, the Potency result is “inactive”.

On to `CO[C@H]1C[C@@H]2CC[C@@H](C)[C@@](O)(O2)C(=O)C(=O)N2CCCC[C@H]2C(=O)O[C@H]([C@H](C)C[C@@H]2CC[C@@H](OP(C)(C)=O)[C@H](OC)C2)CC(=O)[C@H](C)/C=C(\C)[C@@H](O)[C@@H](OC)C(=O)[C@H](C)C[C@H](C)/C=C/C=C/C=C/1C`, for which the Potency is 3.72 µM (active).

Take `C/C=C/C=C/c1cc2c(C=O)c(O)c(CC=C(C)C)cc2o1`: the Potency was 18.4 µM (active).

As to `Cc1cc(C)c2nc(-c3ccccn3)cc(C(=O)Nc3ccc(S(=O)(=O)Nc4onc(C)c4C)cc3)c2c1`, the Potency is 25.9 µM (active).

For the molecule `C=C1C(=O)OC2C1C(O)CC1(C)C(O)CCC(C=O)C21` (stereo unspecified), the Potency is 16.4 µM (active).

As for `COc1cc2ncnc(Nc3ccc(NC(=O)c4ccccc4)cc3)c2cc1OC`, the Potency is 4.61 µM (active).

On to `OC[C@H]1O[C@@H](n2cnc3c(NCc4ccc(O)cc4)ncnc32)[C@H](O)[C@@H]1O`, for which the Potency is 0.731 µM (active).

Consider `C=CC(=O)N1CCC[C@@H](n2nc(-c3cccc(C(=O)Nc4ccc(C(C)C)c(C)c4)c3)c3c(N)ncnc32)C1`, for which the Potency was 2.31 µM (active).
